The record followed here is PubChem BioAssay (Tox21).

Unmarked numbers belong to inactive results. Records with an inconclusive call do not appear. Calls of active or inactive are those of the source. Unless noted, calls come from the whole dose curve; as a rule, active = well fitted curve in the direction sought with a large enough effect in the repeat runs; inconclusive = weak or mixed curves; inactive = no such curve, though single readings can be large; an effect the other way counts as inactive or inconclusive.

Assay [1] is described as follows: qHTS assay for small molecule agonists of the p53 signaling pathway (AID 651631; calls by dose curve; note: nearly all actives have a fitted effect of over 15% in size; note: potency is the fitted concentration of half-maximal effect). In outline:
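Fluorescence intensity from cleaved LiveBLAzer B/G substrate (2 h, room temperature) served as the signal. Beforehand, HCT-116 reporter cells bearing p53 response elements were treated 16 h at 37 °C with DMSO-dissolved compounds.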

The nature of assay [2]: qHTS assay for small molecule agonists of the p53 signaling pathway - cell viability (AID 651633; calls by dose curve;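 note: p53RE-bla HCT reporter cells with a stable beta-lactamase p53 reporter; series mostly up to about 83 µM; nearly all actives have a fitted effect of over 30% in size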). In outline: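 Viability counter-read: CellTiter-Glo luminescence (30 min, room temperature) in the same p53RE-bla plates. These plates had been exposed to compounds for 16 h at 37 C.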
Assay [3] is described as follows: qHTS assay for small molecules that induce genotoxicity in human embryonic kidney cells expressing luciferase-tagged ATAD5 - cell viability (AID 651634; calls by dose curve; note: nearly all actives have a fitted effect of over 25% in size; note: potency is the fitted concentration of half-maximal effect). In short, it runs like this:
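Quantitative high-throughput format. HEK293T cells expressing ATAD5 fused to luciferase were plated at 2,000 cells/well and treated 15.5 hr with compound versus DMSO. Viability was determined by fluorescent live-cell protease substrate, 30 min at 37C.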
Background: Quantitative high-throughput screening tests each substance at several concentrations.

Assay [4] can be described thus: qHTS assay for small molecule disruptors of the mitochondrial membrane potential - cell viability (AID 720634; calls by dose curve; note: nearly all actives have a fitted effect of over 20% in size; note: potency is the fitted concentration of half-maximal effect). In short, it runs like this:
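Same-well counter-screen: following the MMP dye addition, CellTiter-Glo was added to 1 hr compound-treated HepG2 cells and luminescence read after 30 min at room temperature.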

Assay [5] is described as follows: qHTS assay for small molecule disruptors of the mitochondrial membrane potential (AID 720635). Note: potency is the fitted concentration of half-maximal effect. In short, it runs like this: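 Mitochondrial membrane potential tracked with Mito-MPS dye, red aggregates (ex 540/em 590 nm) against green monomers (ex 490/em 535 nm). Compound treatment 1 hr at 37C, dye 30 min in HepG2.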
Assay [6] can be described thus: qHTS assay to test for compound auto fluorescence at 590 nm (red) in HepG2 cells (AID 720674). In outline: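 1 hr compound incubation on HepG2 cells, 37 C, 5% CO2; plate read ex 540 nm / em 590 nm; intensities reported as Rose Bengal sodium equivalents.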
Assay [7] in a line: qHTS assay to test for compound auto fluorescence at 535 nm (green) in HepG2 cells (AID 720675).
The nature of assay [8]: qHTS assay to test for compound auto fluorescence at 590 nm (red) in HEK293 cells (AID 720679). In outline: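 HEK293 cells (2,000/well, medium with 10% dialyzed FBS) attached for 4-5 hr at 37C, received 23 nL compound and were incubated overnight at 37C, 5% CO2. Red fluorescence was then read at 540/590nm Ex/Em, referenced to Rose Bengal sodium.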
Assay [9] can be described thus: qHTS assay to test for compound auto fluorescence at 535 nm (green) in HEK293 cells (AID 720680).
A short description of assay [10]: qHTS assay to test for compound auto fluorescence at 460 nm (blue) in HEK293 cell free culture (AID 720681). In short, it runs like this:
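Blue fluorescence (Ex 405/Em 460 nm, triamterene-equivalent) was read immediately after pin transfer of compound or DMSO into medium (DMEM, 10% FBS) without cells.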

Assay [11] is described as follows: qHTS assay to test for compound auto fluorescence at 535 nm (green) in HEK293 cell free culture (AID 720682). In outline:
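Intrinsic compound fluorescence is measured in culture medium containing 10% FBS, with excitation at 485 nm and detection at 535 nm, referenced to fluorescein.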

Assay [12] can be described thus: qHTS assay to test for compound auto fluorescence at 590 nm (red) in HEK293 cell free culture (AID 720683). In short, it runs like this:
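Red-channel autofluorescence of compounds in culture medium (DMEM, 10% FBS), no cells, measured at 540/590 nm. Rose Bengal sodium is the reference fluorophore for equivalence.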

Assay [13] is described as follows: qHTS assay to test for compound auto fluorescence at 590 nm (red) in HepG2 cell free culture (AID 720684). In outline:
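Cell-free; medium MEM + 10% FBS; compound or DMSO added by pintool; read Ex 540/Em 590 nm; Rose Bengal sodium as red reference fluorophore.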

The nature of assay [14]: qHTS assay to test for compound auto fluorescence at 460 nm (blue) in HepG2 cell free culture (AID 720685). In outline:
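Cell-free plates of MEM plus 10% FBS received 23 nL compound or DMSO vehicle; blue-channel (405/460 nm) intensity scored against triamterene as reference fluorophore.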

Assay [15] is described as follows: qHTS assay to test for compound auto fluorescence at 535 nm (green) in HepG2 cell free culture (AID 720686).
Assay [16] is described as follows: qHTS assay to test for compound auto fluorescence at 460 nm (blue) in HepG2 cells (AID 720687). In outline: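 Blue-channel autofluorescence (Ex/Em 405/460 nm, triamterene-equivalent) was measured after 1 hr compound exposure at 37 C, 5% CO2. Cells were HepG2, plated overnight at 37 C in MEM plus 10% FBS.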
Assay [17] concerns the target Glucocorticoid receptor (Homo sapiens) (UniProt P04150). The assay is described as follows: qHTS assay to identify small molecule agonists of the glucocorticoid receptor (GR) signaling pathway (AID 720691; active = well fitted activation curve with a large enough effect in the signal ratio in the repeat runs, not every such curve was filed as active; the % refers to the signal ratio). In outline:
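A HeLa cervical cancer line expressing GR and a glucocorticoid response element-driven beta-lactamase gene is treated with compounds for 18 h; LiveBLAzer B/G FRET substrate is then applied and fluorescence read.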

Assay [18] in a line: qHTS assay for small molecules that induce genotoxicity in human embryonic kidney cells expressing luciferase-tagged ATAD5 (AID 651632). Note: nearly all actives have a fitted effect of over 15% in size. Note: potency is the fitted concentration of half-maximal effect. In short, it runs like this:
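Test compounds were delivered by pin tool onto HEK293T reporter cells (2,000/well) expressing ATAD5 fused to luciferase. After 16 hr at 37C, 5% CO2, Amplite was added for 30 min at room temperature and luminescence was measured.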

Assay [19] in a line: qHTS assay to test for compound auto fluorescence at 460 nm (blue) in HEK293 cells (AID 720678). In short, it runs like this: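 HEK293 cells (2,000 per well, medium with 10% dialyzed FBS) attached for 4-5 hr at 37C, then received compound and stood overnight at 37C, 5% CO2. Blue fluorescence was read at Ex/Em 405/460 nm and expressed relative to triamterene.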
The target of assay [20] is Glucocorticoid receptor (Homo sapiens) (UniProt P04150). Put plainly: qHTS assay to identify small molecule antagonists of the glucocorticoid receptor (GR) signaling pathway (AID 720692; active = well fitted inhibition curve with a large enough effect in the signal ratio in the repeat runs, not every such curve was filed as active; the % refers to the signal ratio). In short, it runs like this: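 GRE-bla HeLa line, dex-stimulated (5 nM final). Compound exposure 18 h, 37 C. Beta-lactamase FRET read after 2 h RT substrate.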
Chain of Glucocorticoid receptor (Homo sapiens) (P04150 whole entry, looked up): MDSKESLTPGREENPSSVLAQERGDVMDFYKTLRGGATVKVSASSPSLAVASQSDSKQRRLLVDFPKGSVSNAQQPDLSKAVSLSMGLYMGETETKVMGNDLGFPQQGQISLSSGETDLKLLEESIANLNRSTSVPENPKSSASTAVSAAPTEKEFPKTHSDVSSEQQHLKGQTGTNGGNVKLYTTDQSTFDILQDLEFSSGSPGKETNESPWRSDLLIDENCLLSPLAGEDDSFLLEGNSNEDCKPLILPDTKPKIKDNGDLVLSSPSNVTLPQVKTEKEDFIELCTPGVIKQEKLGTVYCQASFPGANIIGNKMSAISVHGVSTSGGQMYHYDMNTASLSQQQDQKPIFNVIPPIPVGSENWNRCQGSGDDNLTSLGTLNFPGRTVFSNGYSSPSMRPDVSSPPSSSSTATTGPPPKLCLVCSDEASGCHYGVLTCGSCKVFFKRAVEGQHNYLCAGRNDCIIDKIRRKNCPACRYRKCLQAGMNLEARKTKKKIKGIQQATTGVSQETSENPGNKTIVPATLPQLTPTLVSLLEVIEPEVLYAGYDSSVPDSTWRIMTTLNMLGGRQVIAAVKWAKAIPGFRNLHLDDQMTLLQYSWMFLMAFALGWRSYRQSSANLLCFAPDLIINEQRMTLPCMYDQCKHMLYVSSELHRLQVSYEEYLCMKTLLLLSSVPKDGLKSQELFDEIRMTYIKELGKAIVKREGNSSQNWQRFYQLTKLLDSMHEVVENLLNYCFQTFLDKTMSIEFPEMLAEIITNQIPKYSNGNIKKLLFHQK

Turning to `COc1cc(C)ccc1O`, the Potency entry in [1], in assay [2], in assay [3], in assay [4], in assay [5] and in assay [6] was “inactive” throughout. Besides, the Potency result in [7], in assay [8], in assay [9], in [10], in [11] and in assay [12] was “inactive” in each case. The Potency result in [13], in assay [14], in assay [15], in assay [16] and in assay [17] was “inactive” in each case.

Consider `O=C(O)CCN(C1(C(=O)NO)CCCC1)S(=O)(=O)c1ccc(Oc2ccc(F)cc2)cc1`, for which the Potency result in assay [1], in [18], in assay [2], in assay [3], in [6] and in assay [7] was “inactive” in each case. Besides, the Potency entry in assay [8], in assay [9], in [10], in assay [11], in [12] and in [13] was “inactive” in each case. Besides, the Potency result in [14], in [15] and in [16] was “inactive” in each case.

Regarding `O=C1C(c2[nH]c3ccc(S(=O)(=O)O)cc3c2O)=Nc2ccc(S(=O)(=O)O)cc21`, the Potency result in assay [1], in [2], in assay [3], in assay [4], in assay [5] and in assay [6] was “inactive” throughout. The Potency result in [7], in [8], in assay [9], in [10], in assay [11] and in assay [12] was “inactive” in each case. The Potency entry in [13], in [14], in [15] and in [16] was “inactive” each time.

Take `OC/C=C/CO`: the Potency entry in assay [1], in [18], in [2], in assay [3], in assay [6] and in assay [7] was “inactive” throughout. Moreover, the Potency entry in assay [19], in assay [8], in assay [10], in [11], in assay [12] and in assay [13] was “inactive” in each case. Besides, the Potency result in assay [14], in assay [15] and in [16] was “inactive” throughout.

On to `CC(=O)OCC=C(C)C`, for which the Potency entry in assay [1], in assay [18], in [2], in assay [3], in [5] and in assay [6] was “inactive” each time. Further, the Potency entry in [7], in [19], in assay [8], in assay [10], in assay [11] and in assay [12] was “inactive” each time. For the same molecule, the Potency entry in [13], in [14], in assay [15], in [16] and in assay [17] was “inactive” in each case.

As to `CNC(=O)c1ccccc1Sc1ccc2c(/C=C/c3ccccn3)n[nH]c2c1`, the Potency in [1] is 0.75 µM (active); in [18], 0.237 µM (active); in assay [3], 13.3 µM (active); in assay [5] it was 2.37 µM (active). The Potency entry in assay [2], in assay [6], in [7], in assay [19], in assay [8] and in assay [9] was “inactive” in each case. Further, the Potency entry in assay [10], in assay [11], in assay [12], in assay [13], in assay [15] and in assay [16] was “inactive” in each case. Further, the Potency entry in assay [20] is “inactive”.

Take `O=[N+]([O-])c1ccc(O)cc1C(F)(F)F`: the Potency is 27.3 µM (active) in assay [1], 27.3 µM (active) in [3], 5.45 µM (active) in [4] and 3.44 µM (active) in [5]. In addition, the Potency entry in assay [2], in assay [6], in assay [7], in assay [19], in assay [8] and in assay [9] was “inactive” in each case. The Potency entry in assay [10], in assay [11], in assay [12], in assay [13], in assay [14] and in assay [15] was “inactive” each time. The Potency result in [16] and in assay [17] was “inactive” throughout.
